Lamin A splicing: LMNA splicing modulation. HeLa LMNA splicing GFP/RFP minigene ratio, 48 h. Potency, µM (top dose mostly 46.1 µM), for the others: at the highest dose ratio change, negative = inhibition, hits mostly inhibitors. 200,000 compounds, 0.01% hits; active = well fitted inhibition curve with a large enough effect in the signal ratio, with a control signal flat, not every such curve was filed as active; inconclusive = small, poorly fitted or top-dose-only effect, or effect the other way, or a change in a side signal; the % refers to the signal ratio; note: potency is the fitted concentration of half-maximal effect
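Read-out is the ratio of GFP to DsRed2 object intensity, acquired by 488 nm laser-scanning cytometry on HeLa lamin A-EGFP minigene reporter cells. Compound incubation 48 hrs at 37 °C in Opti-MEM with 2% FBS; DMSO 0.5% final.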
Luc counter: counter-screen: inhibitors of Kinase-Glo firefly luciferase. Q27757. Kinase-Glo luciferase, ATP luminescence, 8 min. Potency, µM (doses to about 38.3 µM), inactives show top-dose activity change, negative = inhibition, most hits filed as inhibitors. 200,000 compounds, 0.28% hits; active = well fitted inhibition curve with a large enough effect; inconclusive = small, poorly fitted or top-dose-only effect; note: potency is the fitted concentration of half-maximal effect; nearly all actives have a fitted effect of over 60% in size
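Compound is pinned into ATP-containing buffer (10 uM ATP, imidazole pH 7.2, 7 mM MgCl2). Kinase-Glo luciferase reagent is then added. Light output is recorded following an 8-min room-temperature incubation.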
ALDH1A1 block: inhibitors of human aldehyde dehydrogenase 1A1 | AID 1030 | Purified ALDH1A1, NADH fluorescence, propionaldehyde substrate | 220,000 compounds, 7.3% hits | Potency, µM (series often up to 75.3 µM), inactives show top-dose activity, negative = inhibition, actives largely listed as inhibitors;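 note: potency is the fitted concentration of half-maximal effect; plate controls were no enzyme wells and a reference inhibitor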
Target sequence (P00352 whole entry, looked up): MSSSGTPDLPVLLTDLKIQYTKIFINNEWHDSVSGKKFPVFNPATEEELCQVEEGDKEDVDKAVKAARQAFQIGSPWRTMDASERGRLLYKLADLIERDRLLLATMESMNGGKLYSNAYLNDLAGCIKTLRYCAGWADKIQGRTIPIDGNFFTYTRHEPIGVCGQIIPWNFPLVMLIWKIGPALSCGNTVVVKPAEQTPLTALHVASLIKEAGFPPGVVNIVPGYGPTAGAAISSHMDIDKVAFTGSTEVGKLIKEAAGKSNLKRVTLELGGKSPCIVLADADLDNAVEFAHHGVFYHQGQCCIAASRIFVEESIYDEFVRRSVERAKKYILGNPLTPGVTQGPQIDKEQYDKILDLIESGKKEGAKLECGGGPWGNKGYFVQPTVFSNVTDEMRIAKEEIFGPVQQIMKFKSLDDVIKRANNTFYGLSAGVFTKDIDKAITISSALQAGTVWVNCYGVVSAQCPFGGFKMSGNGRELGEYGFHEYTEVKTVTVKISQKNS
HPGD block: blocks human HPGD enzyme activity. 150,000 compounds, 4.3% hits. P15428. purified HPGD, NADH fluorescence kinetic, PGE2 substrate. Potency, µM, for inactives: at the highest dose activity change, negative = inhibition, usual class: inhibitors. AID 894; note: potency is the fitted concentration of half-maximal effect
Target sequence (P15428 whole entry, looked up): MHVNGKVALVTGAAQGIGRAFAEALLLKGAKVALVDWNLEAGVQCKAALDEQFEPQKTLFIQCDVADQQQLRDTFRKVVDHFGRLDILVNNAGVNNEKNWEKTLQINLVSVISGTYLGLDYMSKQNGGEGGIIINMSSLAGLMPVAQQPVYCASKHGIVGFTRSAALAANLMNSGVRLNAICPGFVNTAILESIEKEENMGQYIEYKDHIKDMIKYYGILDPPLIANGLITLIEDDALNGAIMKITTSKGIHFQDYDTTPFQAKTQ
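NADH formation kinetics: reaction with 30 uM PGE2 and 1 mM NAD+ (final), 20 nM enzyme, Tris-HCl pH 8 with Tween 20, after 15 min compound preincubation at room temperature. Fluorescence change, last versus first of five reads.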
PNC assembly inh: blocks assembly of the perinucleolar compartment. PC3M PTB-GFP, PNC prevalence imaging, 16 h; stronger effect = lower value. activity change (PNC), negative = inhibition, % at 10 µM. 140,000 compounds, 3.1% hits. AID 2417;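 active = readout at or below -70, meaning at least 70% loss of cells showing the perinucleolar compartment, a nuclear body marking cancer cells; inconclusive = readout between -30 and a set limit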;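 note: plate controls were DMSO wells for no effect and camptothecin positive control wells for full effect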
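Read-out is percentage of cells bearing a perinucleolar compartment, from automated 20x imaging of fixed, Hoechst-stained PC3M PTB-GFP cells. Cells were seeded 4 h, then exposed 16 h to compound (23 nl of library stock) in duplicate plates.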
The depositor's hits bear a star; ? = inconclusive; . = no result shown; [ ] = dose if it differs, or a comment. Most compounds without a hit are left out; they make up all but 10% or so of the library. Unless noted, calls come from the whole dose curve; as a rule, active = well fitted inhibition curve with a large enough effect (not every such curve was filed as active); inconclusive = small, poorly fitted or top-dose-only effect, or another doubt; inactive = no such curve, though single readings can be large or run the other way. Unless noted, % is set by controls: 0 for no effect and ±100 for the full control effect.

SMILES	Lamin A splicing	Luc counter	ALDH1A1 block	HPGD block	PNC assembly inh
COc1cc(/C=N/NS(=O)(=O)c2ccc(C)c([N+](=O)[O-])c2)ccc1O	-3.9%[46 µM]	4.6%	12.6µM*	.	.
CCC(=O)n1nc(-c2ccccc2)nc1SCC(=O)Nc1ccc(C)cc1	3.6%	-0.4%	-0.6%	7.94µM*	71.8
COC(=O)CCCC1=CC2=C(c3ccccc3)C(=O)C(C)(OC(=O)C3CCCC3)C(=O)C2=CN1CCCOC(C)C (stereo not drawn)	-13.8%[9.22 µM]	-7.7%[7.66 µM]	?	-14.6%	.
CCN1CCN(CC(=O)c2cc(Cl)ccc2Cl)CC1	?	-5.4%	14.1µM*	.	.
CCOc1ccc(NC(=O)COC(=O)c2c(OC)cccc2OC)cc1	1.5%	0.8%	28.2µM*	-25.8%	?
COc1cc(Cl)c(NC(=O)CCS(=O)(=O)c2cc3c(cc2Cl)NC(=O)CO3)c(OC)c1	8.6%[46 µM]	.	.	.	.
COc1cccc([C@H]2Oc3ccc(OC)cc3/C(=N\O[C@@H](C)c3cn([C@H](CO)Cc4ccccc4)nn3)[C@@H]2O)c1	.	.	6.1%[13.5 µM]	.	.
O=[N+]([O-])c1ccc(Sc2nnnn2-c2ccccc2)nc1	.	7.7%	22.4µM*	.	.
O=C(O)CCC(=O)CCC(=O)c1ccc(Cl)cc1	6.9%	7.7%	-1.1%	-16.7%	-0.8
Cc1oc(-c2ccc3ccccc3c2)nc1CN(C)C(C)c1ccncn1 (stereo not drawn)	.	-2.2%	15µM*	.	.
O=C(c1cc(C(F)(F)F)cc(C(F)(F)F)c1)N1CCC2(CCCN(c3ncccn3)C2)CC1	.	-1.7%	-2.5%	-20.6%	.
NCCC[C@@H](CC(=O)N[C@@H]1CCCC[C@H]1C(=O)N[C@H](CC(=O)N[C@@H](CCC(=O)O)CC(=O)O)Cc1ccccc1)NC(=O)C[C@H](Cc1ccccc1)NC(=O)[C@@H]1CNCC[C@H]1N	.	0.0%	-9.8%	-9.4%	.
Cc1ccc(CNC(=O)CSc2n[nH]c(N)n2)cc1	15.6%	-1.8%	-5.5%	1.3%	-92.8*
CC(C)OCCCNC(=O)c1ccc2c(=O)n(Cc3ccc4c(c3)OCO4)c(=S)[nH]c2c1	.	-5.1%	13.3%	.	.
COc1ccc(-c2nc3cnc(N4CCOCC4)nc3n(-c3ccccc3)c2=O)cc1	6.0%	.	13.1%	.	.
CN1c2ccsc2C(O)=C(C(=S)Nc2ccc(F)c(Cl)c2)S1(=O)=O	?	3.3%	9.46µM*	?	-16.7
N[C@H](C(=O)O)c1ccc(C(=O)O)cc1	.	0.0%	8.1%	-21.3%	.
COc1ccc(N=C2C(=Nc3ccc(OC)cc3)N(c3ccc(OC)cc3)C(=S)N2c2ccccc2)cc1	-4.7%	14.0%	?	-13.7%	35.5
COc1cc(-c2nc(-c3ccc4c(c3)[nH]c(=O)n4C)no2)cc(OC)c1OC	-2.8%[46 µM]	.	.	.	.
O=C(CN1CCOCC1)Nc1ccc(OCc2ccccc2)cc1	21.1%	-1.8%	12.6µM*	-15.0%	6.3
O=C(O)c1n[nH]c2c1CCCCC2	2.1%	-3.8%	3.5%	-3.0%	-89.0*
COc1ccccc1N1CCN(Cc2ccc(O)c3ncccc23)CC1	?	-4.1%	-7.0%	-12.7%	-5.5
COc1cc(/C=N/OCC(=O)Nc2ccc(OC(F)F)cc2)ccc1OCc1ccccc1	?	-1.3%	-2.1%	-13.6%	-5.5
COc1ccccc1-c1noc(CCC(=O)Nc2cccc(C)c2)n1	-6.3%	2.6%	1.2%	-8.7%	7.3
CCOC(=O)Cn1c(=O)n(CC2CCCO2)c2nc(-c3ccccc3)nc(C(N)=O)c21 (stereo not drawn)	6.0%[46 µM]	.	.	.	.
SMILES	Lamin A splicing	Luc counter	ALDH1A1 block	HPGD block	PNC assembly inh
CCOc1ccccc1NC(=O)C(=O)NCCC1=CCCCC1	11.6%[46 µM]	-0.2%	-9.9%	.	.
COc1ccc(C)cc1-n1nnnc1SCC(=O)Nc1cccnc1Cl	?	-2.6%	?	-4.3%	25.3
CCOc1cc(/C=C2\C(=O)N(CCC#N)N=C2C)ccc1OCC(N)=O	0.3%[46 µM]	-1.3%	-9.1%	.	.
N=c1nc(N)nc(N)n1-c1ccc(S(N)(=O)=O)cc1	.	-1.0%[7.66 µM]	10.2%[13.5 µM]	2.8%	.
O=C(O)C1C2C=CC(O2)C1C(=O)NCc1ccccc1Br (stereo not drawn)	?	-4.1%	14.1µM*	-8.1%	14.6
CCC(=O)OCN1C(=O)C=CC1=O	.	-5.1%[7.66 µM]	1µM*	?	.
CC1Cc2ccccc2N1S(=O)(=O)c1nnc(NC(=O)c2ccccc2Br)s1 (stereo not drawn)	-19.7%[46 µM]	.	.	.	.
Cc1ccc(C2=NN(C(=O)C3CCCO3)C(c3ccco3)C2)cc1 (stereo not drawn)	-5.9%[46 µM]	1.1%	-3.0%	.	.
O=C(CCS(=O)(=O)c1ccc(Cl)cc1)NCCc1c[nH]c2ccccc12	-13.8%[46 µM]	4.7%	28.2µM*	.	.
COc1ccc(N(CCC#N)C(=O)/C(C#N)=C/c2cccs2)cc1	9.9%[46 µM]	1.8%	14.1µM*	.	.
CN1CSC2=C(C#N)C(c3cccc(OCc4ccccc4)c3)CC(=O)N2C1 (stereo not drawn)	?	-0.7%	7.94µM*	14.1µM*	27.3
Cc1ccc(C2CC(=O)Oc3cc(C)c(Cl)cc32)cc1 (stereo not drawn)	.	-0.7%[39.9 µM]	-13.4%	-21.1%	.
CN(C)C(=O)c1ccc(-c2nc(NC3CCNCC3)c3ccccc3n2)cc1	-10.8%	.	-12.3%	.	.
COc1ccc(-n2nnnc2SCC(=O)Nc2ccc3c(c2)OCCO3)c(OC)c1	?	-2.2%	7.08µM*	-10.4%	16.1
CC(=O)[C@@H]1[C@@H]2C(=O)N(C3CCCCC3)C(=O)[C@@H]2C2c3ccccc3C=CN21 (stereo partly drawn)	10.2%	-5.9%	7.08µM*	?	38.7
CC(=O)Nc1ccc(SCC(=O)Nc2cc(C(C)(C)C)nn2-c2ccccc2)cc1	?	-1.1%	13.8%	-10.0%	-115.1*
O=C(/C=C/NCC(=O)c1ccccc1)c1ccc(Br)cc1	-14.6%	1.3%	7.94µM*	-26.9%	-97.1*
O=C(c1cccnc1)N1CCc2ccccc21	-10.7%	-0.7%	1.4%	-0.3%	-3.6
O=C(NC(=S)Nc1cccc2cccnc12)c1ccccc1	3.6%	-2.0%	?	-6.2%	6.2
Cc1ccc(CNC(=O)COCc2cc(-c3ccc4c(c3)OCO4)on2)cc1	-4.8%[46 µM]	.	.	.	.
Cc1cc(C(=O)CN2C(=O)C3CC=CCC3C2=O)c(C)n1-c1ccccc1 (stereo not drawn)	?	-6.4%	22.4µM*	-12.6%	20.7
Cc1nn(Cc2ccc(C(=O)n3cccn3)o2)c(C)c1Br	-1.5%	-0.3%	0.1%	-4.3%	-10.5
O=C(O)CC(C(=O)O)c1cn(Cc2ccccc2)c2ccccc12 (stereo not drawn)	-0.3%	-1.3%	11.2µM*	-11.1%	12.8
Cc1ccc(S(=O)(=O)/C(C#N)=C/c2c(N3CC(C)OC(C)C3)nc3c(C)cccn3c2=O)cc1 (stereo not drawn)	0.1%	-4.2%	?	2.24µM*	?
OC(COCc1cccs1)CN1CCN(c2ccccc2Cl)CC1 (stereo not drawn)	-10.8%	2.4%	14.4%	-1.5%	-14.8
